From PubChem BioAssay AID743465 (Broad Institute, 2014)
This is one part of the list. Results filed as inconclusive are left out. Unmarked numbers belong to inactive results.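 How the source made its calls: active means compounds lowering PCK1 expression whose fitted half-maximal concentration is at most twice the top tested dose; inconclusive means flat fit with moderate opposite-direction effect, or poor fit; inactive means the rest.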

experiment: hepatocyte PCK1 gene expression decrease – cell-based, primary mouse hepatocytes, RT-qPCR, cherry-pick, PGC-1a acetylation activator project, dose response (AID 743465); conditions: PCK1 mRNA qPCR, forskolin-stimulated; series mostly up to 26 µM; PCK1 expression decrease: at the top concentration;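 further: values are delta delta Ct of PCK1 relative to GAPDH; higher delta delta Ct means lower PCK1 expression so positive values indicate hits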

Row | Compound | PCK1 expression decrease
1 | Cc1ccc(S(=O)(=O)Nc2ccc3c(c2)C(=O)N([C@@H](C)CO)C[C@@H](C)[C@H](CN(C)C(=O)Nc2cccc4ccccc24)OCCCC[C@H](C)O3)cc1 | 17.2 unspecified
2 | Cc1ccc(OCC(=O)NCCCNC(=O)c2cccnc2)cc1C | 52.7 unspecified
3 | CCOC(=O)c1c(-c2ccc(C)cc2C)csc1NC(=O)CSc1nnnn1C | 86.5 unspecified
4 | COc1ccc(-n2nnnc2CNC(=O)c2ccc3ccccc3c2)cc1 | 3.44 unspecified
5 | COc1ccc(Nc2nnc(C)c3ccccc23)cc1 | 25.2 unspecified
6 | CC(C)CCNc1nc(N2CCCC2)c2c(c1C#N)CCN(C)C2 | 96 unspecified
7 | CCC(C)(C)n1nnnc1C(c1ccccc1OC)N1CCSCC1 (centres undefined) | 105 unspecified
8 | Cc1cc(C(=O)NNS(=O)(=O)c2ccccc2C(F)(F)F)nn1C(C)(C)C | 43.1 unspecified
9 | CCCCC(=O)Nc1ccc(C(=O)NCCCn2ccnc2)cc1 | 19.7 unspecified
10 | Cc1cc(C)c2c(-n3cccc3)c(C(=O)NNS(=O)(=O)c3ccc(F)cc3)sc2n1 | 9.38 unspecified
11 | CCOc1ccccc1CN1CCN(C2CCC2)CC1CCO (centres undefined) | 32.8 unspecified
12 | O=C(NCc1ccccc1)C(c1ccccc1)N(C(=O)c1csnn1)c1ccc(F)cc1 (centres undefined) | 318 unspecified [at 8 µM]
13 | CCOC(=O)c1c(NC(=O)CSc2cn(CC)c3ccccc23)sc2c1CCC2 | 44 unspecified
14 | O=C(NCCC1CCCCN1S(=O)(=O)c1cccs1)C(=O)Nc1ccc(F)cc1F (centres undefined) | -10.4 unspecified
